The nature of experiment [1]: Primary qHTS for inhibitors of SARS-S pseudo-typed particle cell entry (AID 1479145). Further: nearly all actives have a fitted effect of over 45% in size. The conditions noted are these: SARS-S pseudotyped particle cell entry, luciferase reporter; series mostly up to 57.1 µM.
Experiment [2] can be described thus: Primary qHTS for Huh7 cytotoxicity: counterscreen for inhibitors of MERS-S pseudotyped particle cell entry (AID 1479147). The conditions noted are these: cell viability read-out; series mostly up to 57.1 µM.
The nature of experiment [3]: Primary qHTS for inhibitors of MERS-S pseudo-typed particle cell entry (AID 1479149). Further: nearly all actives have a fitted effect of over 60% in size. The conditions noted are these: MERS-S pseudotyped particle entry, luciferase; series mostly up to 57.1 µM.

Results filed as inconclusive are left out. Activity calls are given as the source filed them. The call rests on the fitted dose curve.

For `CN1[C@H]2CC[C@@H]1[C@@H](C(=O)O)[C@@H](OC(=O)c1ccccc1)C2`, the outcome in experiment [1] was inactive. The outcome in experiment [2] and in experiment [3] was “inactive [at 114 µM]” throughout.

Take `Cn1sc(Cl)cc1=O`: the call in experiment [1], in experiment [2] and in experiment [3] was inactive.

`CCOc1ccc2c3c1O[C@H]1[C@@H](O)C=C[C@H]4[C@@H](C2)N(C)CC[C@@]341`: the result in experiment [2] and in experiment [3] was inactive.

With `C[C@@H](CO)NC(=O)[C@@H]1C=C2c3cccc4[nH]cc(c34)C[C@H]2N(C)C1`, the call in experiment [1], in experiment [2] and in experiment [3] was inactive.

The record behind these values is PubChem BioAssay (NCATS).
